Among the data in PubChem BioAssay (NCATS) are Potency values, retold here.

A short description of experiment [1]: BET inhibitor-based combinations targeting novel dependencies in MECOM-rearranged (r) AML: OCI-AML3 cell line (AID 2202232). Also: nearly all actives have a fitted effect of over 35% in size. The note with it: Potency: OCI-AML3 viability. The method, boiled down: (§1)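 AML cell lines seeded at 500 cells/well, treated with 11-point dose curves for 48 h. Viability by CellTiter-Glo luminescence, normalised to DMSO and empty wells; activity expressed as AUC and per-cell-line Z-transformed AUC.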

A short description of experiment [2]: BET inhibitor-based combinations targeting novel dependencies in MECOM-rearranged (r) AML: MV-4-11 cell line (AID 2202233). Also: nearly all actives have a fitted effect of over 45% in size. In outline:
(§2)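 Cells at 500/well were exposed for 48 hr to MIPE v5.0 drugs as 11-point dose curves. Viability was read by CellTiter-Glo luminescence and normalized to DMSO and empty-well controls. Activity was expressed as AUC and per-cell-line Z-AUC.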

Experiment [3] in a line: BET inhibitor-based combinations targeting novel dependencies in MECOM-rearranged (r) AML: AML-191 cell line (AID 2202236; also: nearly all actives have a fitted effect of over 35% in size). In outline:
as §1

A short description of experiment [4]: BET inhibitor-based combinations targeting novel dependencies in MECOM-rearranged (r) AML: HNT-34 cell line (AID 2202234). Also: nearly all actives have a fitted effect of over 35% in size. The method, boiled down:
as §2

Experiment [5] can be described thus: BET inhibitor-based combinations targeting novel dependencies in MECOM-rearranged (r) AML: AML-194 cell line (AID 2202237; also: nearly all actives have a fitted effect of over 40% in size). The method, boiled down: as §1
The nature of experiment [6]: BET inhibitor-based combinations targeting novel dependencies in MECOM-rearranged (r) AML: UCSD-AML1 cell line (AID 2202235). Also: nearly all actives have a fitted effect of over 40% in size. The method, boiled down:
as §2

Each structure is given as a SMILES string. Results filed as inconclusive are left out. Calls of active or inactive are those of the source. Calls follow the shape of the dose curve; as a rule, active = well fitted curve in the direction sought with a large enough effect; inconclusive = small, poorly fitted or top-dose-only effect, or another doubt; inactive = no such curve, though single readings can be large; an effect the other way counts as inactive or inconclusive.
Potency is read from the fitted curve at half-maximal effect.

As to `COc1cc(N2CCN(C)CC2)ccc1Nc1ncc2c(n1)N(C)c1ccccc1C(=O)N2`, the Potency in experiment [1] is 18.6 µM (active); in experiment [2], 18.6 µM (active); in experiment [3] it was 26.3 µM (active).

As for `COc1ccc(-c2oc3ncnc(N)c3c2-c2ccc(NC(=O)Nc3cc(C(F)(F)F)ccc3F)cc2)cc1`, the Potency in experiment [1] is 10.5 µM (active); in experiment [2], 0.372 µM (active); in experiment [4], 7.42 µM (active); in experiment [3] it was 8.33 µM (active); in experiment [5], 7.42 µM (active).

For the compound `Nc1n[n+]([O-])c2ccccc2[n+]1[O-]`, the figures for the Potency in experiment [1], in experiment [4] and in experiment [3] were 18.6 µM (active), 16.6 µM (active) and 18.6 µM (active), respectively. Moreover, the Potency entry in experiment [6] was “inactive”.

`CCOC(=O)N[C@@H]1CC[C@@H]2[C@@H](C1)C[C@H]1C(=O)O[C@H](C)[C@H]1[C@H]2/C=C/c1ccc(-c2cccc(F)c2)cn1`: the Potency in experiment [1] is 14.8 µM (active); in experiment [2] it was 26.3 µM (active). In addition, the Potency result in experiment [6] and in experiment [3] was “inactive” in each case.

For `COc1cc(F)ccc1-c1ncnc(Nc2cccc(CS(C)(=N)=O)c2)n1` (stereo not given), the Potency in experiment [1] is 0.934 µM (active); in experiment [2] it was 0.742 µM (active); in experiment [3] it was 0.662 µM (active); in experiment [5] it was 0.934 µM (active).

`CCC(=O)O[C@]1(C(=O)CO)CC[C@H]2[C@@H]3CCC4=CC(=O)CC[C@]4(C)[C@H]3CC[C@@]21C`: the Potency entry in experiment [1], in experiment [2], in experiment [6] and in experiment [5] was “inactive” each time.

For `CC(C)Cc1ccc([C@@H](C)C(=O)NS(C)(=O)=O)cc1`, the Potency result in experiment [1], in experiment [2], in experiment [4], in experiment [3] and in experiment [5] was “inactive” each time.

For `N#Cc1ccc(-c2c(-c3ncn[nH]3)sc(N3CCOCC3)c2C#N)c(F)c1`, the Potency in experiment [1] was 5.9 µM (active); in experiment [2] it was 5.9 µM (active); in experiment [4], 10.5 µM (active); in experiment [5], 3.32 µM (active).

As for `Nc1ncnc(Nc2ccc(OCc3ccccc3)c(Cl)c2)c1/C=N/OCCN1CCOCC1`, in experiment [1], the Potency entry is “inactive”. In addition, the Potency in experiment [4] was 23.5 µM (active).

As to `[O-][n+]1cccc(-c2nc3c(Cl)cccc3cc2[C@@H](Nc2ncnc3cccnc23)C(F)(F)F)c1`, the Potency was 5.25 µM (active) in experiment [1], 8.33 µM (active) in experiment [2] and 6.61 µM (active) in experiment [6].

For the compound `COC(=O)Nc1nc2ccc(S(=O)c3ccccc3)cc2[nH]1` (stereo not given), the Potency in experiment [1] was 26.3 µM (active); in experiment [2] it was 16.6 µM (active); in experiment [6] it was 7.42 µM (active); in experiment [3], 6.61 µM (active).

With `N#C/C(=C(/N)Sc1ccc(N)cc1)c1ccccc1C(F)(F)F`, the Potency in experiment [1] is 7.42 µM (active); in experiment [2], 18.6 µM (active); in experiment [3] it was 5.9 µM (active); in experiment [5], 16.6 µM (active).

Consider `CCC(=O)N1CCOc2c(cc(-c3cc(OC)cc(OC)c3)cc2C(=O)N[C@H]2CCCN(C)C2)C1`, for which the Potency in experiment [1] was 16.6 µM (active); in experiment [2], 10.5 µM (active); in experiment [5], 18.6 µM (active).

On to `CCNCCS(=O)(=O)NC[C@@]1(c2ccccc2)SC(NC(=O)C(C)(C)C)=NN1C(=O)C(C)(C)C`, for which the Potency in experiment [1] is 0.0042 µM (active); in experiment [2], 0.0042 µM (active); in experiment [6], 0.0047 µM (active); in experiment [3], 0.0209 µM (active).

Turning to `CC(C)(C)C[C@H]1N[C@@H](C(=O)NC2CCC(O)CC2)[C@H](c2cccc(Cl)c2F)[C@@]12C(=O)Nc1cc(Cl)ccc12` (stereo not given in full), the Potency is 4.17 µM (active) in experiment [1], 0.934 µM (active) in experiment [4], 1.66 µM (active) in experiment [6] and 2.35 µM (active) in experiment [3].

On to `Cc1cc2cc(Oc3ccnc(Nc4cccc(CS(=O)(=O)NCCN(C)C)c4)n3)ccc2[nH]1`, for which the Potency in experiment [1] is 20.9 µM (active); in experiment [2] it was 3.32 µM (active); in experiment [6] it was 16.6 µM (active); in experiment [3] it was 18.6 µM (active); in experiment [5], 16.6 µM (active).

Consider `Nc1nc(F)nc2c1ncn2[C@@H]1O[C@H](COP(=O)(O)O)[C@@H](O)[C@@H]1O`, for which the Potency in experiment [1] was 20.9 µM (active); in experiment [2], 11.8 µM (active); in experiment [6], 1.18 µM (active); in experiment [3], 3.32 µM (active); in experiment [5] it was 4.17 µM (active).

As to `COc1cccc2c1C(=O)c1c(O)c3c(c(O)c1C2=O)C[C@@](O)(C(C)=O)C[C@@H]3O[C@H]1C[C@H](N)[C@H](O)[C@H](C)O1`, the Potency in experiment [1] is 0.0934 µM (active); in experiment [3], 0.186 µM (active).

As for `CC(C)n1cnc2c(NCCCCCCNC(=O)OC(C)(C)C)nc(NCCO)nc21`, the Potency in experiment [2] was 16.6 µM (active).

Regarding `CO[C@H]1/C=C/O[C@@]2(C)Oc3c(C)c(O)c4c(O)c(c5c(c4c3C2=O)=NC2(CCN(CC(C)C)CC2)N=5)NC(=O)/C(C)=C/C=C/[C@H](C)[C@H](O)[C@@H](C)[C@@H](O)[C@@H](C)[C@H](OC(C)=O)[C@@H]1C`, the values for the Potency in experiment [1] and in experiment [3] were 16.6 µM (active) and 18.6 µM (active), respectively.

For `Cc1ccc(Nc2nnc(Cc3ccncc3)c3ccccc23)cc1Br`, the Potency was 16.6 µM (active) in experiment [2] and 20.9 µM (active) in experiment [4]. Further, the Potency result in experiment [6] is “inactive”.
